Source: PubChem BioAssay (Tox21)
Records with an inconclusive call do not appear. Active and inactive are the calls of the source. Unless noted, calls follow the shape of the dose curve; as a rule, active = well fitted curve in the direction sought with a large enough effect in the repeat runs; inconclusive = weak or mixed curves; inactive = no such curve, though single readings can be large; an effect the other way counts as inactive or inconclusive.

Legend:
[1] = molecular target: Luciferin 4-monooxygenase (Photinus pyralis) (UniProt P08659); test: qHTS assay to identify small molecule inhibitors of firefly luciferase (AID 1224835); also: nearly all actives have a fitted effect of over 25% in size; also: potency is read from the fitted curve at half-maximal effect; as to activity change, negative = inhibition: series mostly up to about 120 µM
Chain of Luciferin 4-monooxygenase (Photinus pyralis) (P08659 whole entry, looked up): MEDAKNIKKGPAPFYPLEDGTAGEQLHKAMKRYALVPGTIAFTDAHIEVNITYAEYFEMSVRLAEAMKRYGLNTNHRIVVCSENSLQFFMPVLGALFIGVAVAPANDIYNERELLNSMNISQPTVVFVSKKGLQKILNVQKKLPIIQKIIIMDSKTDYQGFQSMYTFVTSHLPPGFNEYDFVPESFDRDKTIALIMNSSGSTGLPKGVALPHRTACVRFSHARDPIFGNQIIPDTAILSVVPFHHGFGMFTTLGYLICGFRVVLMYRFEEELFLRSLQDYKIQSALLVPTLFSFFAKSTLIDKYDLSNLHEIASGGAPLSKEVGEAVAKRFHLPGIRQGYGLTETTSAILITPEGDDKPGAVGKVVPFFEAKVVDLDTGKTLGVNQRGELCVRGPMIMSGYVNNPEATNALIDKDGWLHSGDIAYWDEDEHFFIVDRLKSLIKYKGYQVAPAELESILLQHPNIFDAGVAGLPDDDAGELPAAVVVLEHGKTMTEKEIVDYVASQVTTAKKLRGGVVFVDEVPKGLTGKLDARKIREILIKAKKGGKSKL
In short: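 Quantitative HTS format; KM concentrations of both substrates. Purified P. pyralis FLuc activity quantified from luminescence images.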

[2] = qHTS assay to identify small molecule agonists of the constitutive androstane receptor (CAR) signaling pathway - cell viability counter screen (AID 1224836); also: series mostly up to about 92 µM; nearly all actives have a fitted effect of over 45% in size
In short: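 Compound titrations (15 concentrations) went onto HepG2-CYP2B6-hCAR cells 4 h after seeding, alongside PK11195 at a final 0.75 uM; a 23 h, 37 C/5% CO2 incubation preceded CellTiter-Fluor viability measurement.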

[3] = qHTS assay to identify small molecule antagonists of the constitutive androstane receptor (CAR) signaling pathway - cell viability counter screen (AID 1224837); also: series mostly up to about 92 µM; nearly all actives have a fitted effect of over 45% in size
In short: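 CITCO at 50 nM final was added alongside compounds (15 concentrations) to double-stable hCAR/CYP2B6-2.2kb HepG2 cells. Following 23 hr at 37 C, cell viability was quantified by CellTiter-Fluor fluorescence intensity.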

[4] = molecular target: Nuclear receptor subfamily 1 group I member 3 (Homo sapiens) (UniProt Q14994); test: qHTS assay to identify small molecule antagonists of the constitutive androstane receptor (CAR) signaling pathway (AID 1224838); also: nearly all actives have a fitted effect of over 40% in size
Chain of Nuclear receptor subfamily 1 group I member 3 (Homo sapiens) (Q14994 whole entry, looked up): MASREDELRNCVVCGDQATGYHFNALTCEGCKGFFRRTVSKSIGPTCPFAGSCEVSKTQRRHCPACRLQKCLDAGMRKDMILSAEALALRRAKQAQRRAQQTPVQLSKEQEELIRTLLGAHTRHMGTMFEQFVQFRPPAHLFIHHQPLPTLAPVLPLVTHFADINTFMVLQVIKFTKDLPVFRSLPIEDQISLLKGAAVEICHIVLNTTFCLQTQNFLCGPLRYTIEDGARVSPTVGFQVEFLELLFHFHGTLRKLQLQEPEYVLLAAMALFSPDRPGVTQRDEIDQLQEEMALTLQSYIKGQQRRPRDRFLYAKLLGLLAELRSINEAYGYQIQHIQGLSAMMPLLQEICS
In short: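 Inhibition of CITCO-driven (50 nM final) CYP2B6 reporter expression is measured in HepG2 cells stably carrying hCAR. Fifteen compound concentrations are applied for 24 h at 37 C, followed by luciferase luminescence.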

[5] = molecular target: Thyrotropin receptor (Homo sapiens) (UniProt P16473); test: qHTS assay to identify small molecule agonists of the thyroid stimulating hormone receptor (TSHR) signaling pathway (AID 1224843; calls by dose curve; also: nearly all actives have a fitted effect of over 45% in size)
Chain of Thyrotropin receptor (Homo sapiens) (P16473 whole entry, looked up): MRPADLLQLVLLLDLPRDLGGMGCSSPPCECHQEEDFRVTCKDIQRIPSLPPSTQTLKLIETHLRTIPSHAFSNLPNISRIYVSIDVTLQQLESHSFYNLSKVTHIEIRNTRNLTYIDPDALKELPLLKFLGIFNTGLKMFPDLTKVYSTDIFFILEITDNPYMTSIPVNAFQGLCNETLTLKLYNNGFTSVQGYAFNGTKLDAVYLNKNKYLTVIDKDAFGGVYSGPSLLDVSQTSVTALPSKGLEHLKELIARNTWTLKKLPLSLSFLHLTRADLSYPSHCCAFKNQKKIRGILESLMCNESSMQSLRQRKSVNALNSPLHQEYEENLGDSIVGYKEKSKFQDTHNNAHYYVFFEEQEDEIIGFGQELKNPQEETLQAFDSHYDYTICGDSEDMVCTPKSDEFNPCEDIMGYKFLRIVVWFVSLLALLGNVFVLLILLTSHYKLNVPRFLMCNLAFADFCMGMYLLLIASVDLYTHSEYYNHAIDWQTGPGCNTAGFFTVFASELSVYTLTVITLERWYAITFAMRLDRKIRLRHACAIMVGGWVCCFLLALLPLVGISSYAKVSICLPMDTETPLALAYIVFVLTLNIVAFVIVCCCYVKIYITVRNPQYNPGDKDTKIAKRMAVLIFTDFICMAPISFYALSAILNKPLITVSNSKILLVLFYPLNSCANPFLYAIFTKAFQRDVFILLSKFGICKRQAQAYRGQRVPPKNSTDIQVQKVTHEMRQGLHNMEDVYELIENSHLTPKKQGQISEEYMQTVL
In short: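 Using 15 concentrations per compound in triplicate, cAMP production was monitored in TSHR-HEK293 cells after 30 min compound incubation at RT; HTRF reagents followed, with fluorescence intensity recorded after 1 h.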

[6] = qHTS assay to identify small molecule agonists of the hypoxia (HIF-1) signaling pathway - cell viability counter screen (AID 1224844; calls by dose curve; also: nearly all actives have a fitted effect of over 50% in size)
In short: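 In this counter screen, HRE-bla ME-180 cell viability after 17 hrs of compound exposure at 37C was read by CellTiter-Glo luminescence, multiplexed with the beta-lactamase reporter measurement.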

[7] = qHTS assay to identify small molecule antagonists of the estrogen related receptor signaling pathway with the pleiotropic PPARgamma coactivator (PGC) from Tox21 10K library - cell viability counter screen (AID 1224840; active = well fitted cell-killing curve with a large enough effect in the repeat runs, not every such curve was filed as active; also: nearly all actives have a fitted effect of over 40% in size)
In short: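 Readout: fluorescence intensity from CellTiter-Fluor after 30 min at 37 C/5% CO2. Preceded by 17.5 h treatment of PGC/ERR cells with DMSO-dissolved compounds, added 6 h post-seeding.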

[8] = qHTS assay to identify small molecule agonists of the estrogen related receptor signaling pathway with the pleiotropic PPARgamma coactivator (PGC) from Tox21 10K library (AID 1224842); also: nearly all actives have a fitted effect of over 15% in size
In short: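 PGC/ERR reporter cells (NTP line) were seeded 2,000 per well, rested 6 h at 37 C/5% CO2, then pin-dosed with compounds in DMSO for 18 h at 37 C; luciferase read by One-Glo luminescence after 30 min at room temperature.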

[9] = molecular target: Nuclear receptor subfamily 1 group I member 3 (Homo sapiens) (UniProt Q14994); test: qHTS assay to identify small molecule agonists of the constitutive androstane receptor (CAR) signaling pathway (AID 1224839); also: series mostly up to about 92 µM; nearly all actives have a fitted effect of over 15% in size
In short: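 In this screen, CAR-driven CYP2B6 promoter activity is measured by luminescence in HepG2-CYP2B6-hCAR cells after 24 h with test compounds and 0.75 uM PK11195 (final concentration).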

[10] = qHTS assay to identify small molecule antagonists of the estrogen related receptor signaling pathway with the pleiotropic PPARgamma coactivator (PGC) from Tox21 10K library (AID 1224841; call rule not given here; also: series mostly up to about 92 µM; actives are mostly falling curves and most rising ones were filed inactive; nearly all actives have a fitted effect of over 50% in size)
In short: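 One-Glo luminescence, measured after half an hour at room temperature, quantified reporter output of PGC/ERR cells. These had been plated at 2,000 per well, incubated 6 h, dosed with compounds in DMSO, then kept 18 h at 37 C.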
% is scaled to controls: 0 for no effect and ±100 for the full control effect.

CCCCCCCCCCCCSC
inactive: Potency [1] | outcome [2] | outcome [3] | Potency [4] | Potency [5] | Potency [6]

FB(F)F
inactive: Potency [1] | outcome [2] | outcome [3] | outcome [7] | Potency [8] | Potency [5] | Potency [6]

CCN1C=CN(C)C1C (centres undefined)
inactive: Potency [1] | outcome [2] | outcome [3] | outcome [7] | Potency [8] | Potency [5] | Potency [6]

CC1(C)OC[C@@H](COC(=O)CCc2ccc(OC[C@@H](O)CNCCNC(=O)N3CCOCC3)cc2)O1
inactive: Potency [1] | outcome [2] | outcome [3] | Potency [4] | Potency [9] | Potency [8] | Potency [5] | Potency [6]

CNC(=O)Nc1ccc(Cl)c(Cl)c1
inactive: outcome [2] | outcome [3] | Potency [4] | Potency [5] | Potency [6]
active: Potency [1] 56.4 µM

CCC(=O)OCc1ccccc1
inactive: Potency [1] | outcome [2] | outcome [3] | outcome [7] | Potency [5]

CN(C)CCN(C)CCN(C)C
inactive: Potency [1] | outcome [2] | outcome [3] | Potency [4] | Potency [9] | Potency [5] | Potency [6]

CN(C)CCCN(C)CCCN(C)C
inactive: Potency [1] | outcome [2] | outcome [3] | outcome [7] | Potency [5] | Potency [6]

CCCCN1C=CN(C)C1
inactive: activity change, negative = inhibition [1] -0.0434% [at 23.6 µM] | viability change, negative = cytotoxic [2] 5.36% [at 19 µM] | activity change, negative = cytotoxicity [3] -1.55% [at 19 µM] | activity, negative = inhibition [4] 14.7% [at 19 µM] | activation [9] -0.414% [at 19 µM] | activation [8] 0.537% [at 19 µM] | activation [5] 2.47% [at 19 µM] | activity change, negative = cytotoxicity [6] -14.8% [at 15.8 µM]

O=S(=O)(O)c1cccc2ccccc12
inactive: Potency [1] | outcome [2] | outcome [3] | outcome [7] | Potency [10] | Potency [8] | Potency [6]

C[N+](C)(C)CCCCCCCCCC[N+](C)(C)C
inactive: Potency [1] | outcome [2] | outcome [3] | Potency [4] | Potency [9] | Potency [5] | Potency [6]

CCCCc1ccc2c(n1)[C@@H](c1ccc(OC)cc1C[C@H](C)C(=O)O)[C@H](C(=O)O)[C@H]2c1ccc2c(c1)OCO2
inactive: Potency [1] | outcome [2] | outcome [3] | Potency [4] | Potency [9] | Potency [5] | Potency [6]

CN(C)[C@@H]1C(=O)C(C(=O)NCN2CCCC2)=C(O)[C@@]2(O)C(=O)C3=C(O)c4c(O)cccc4[C@@](C)(O)C3C[C@@H]12 (some centres undefined)
inactive: Potency [1] | outcome [2] | outcome [3] | Potency [4] | Potency [9] | Potency [5] | Potency [6]

CCOCC(C)O (centres undefined)
inactive: Potency [1] | outcome [2] | outcome [3] | outcome [7] | Potency [10] | Potency [8] | Potency [5]

CC(C)C[C@@H](N)C(=O)O
inactive: activity change, negative = inhibition [1] -3.09% [at 23.6 µM] | viability change, negative = cytotoxic [2] 3.64% [at 19 µM] | activity change, negative = cytotoxicity [3] 0.137% [at 19 µM] | activity, negative = inhibition [4] 4.78% [at 19 µM] | viability change, negative = cytotoxic [7] -8.03% [at 19 µM] | activation [8] -0.0839% [at 19 µM] | activation [5] -1.78% [at 19 µM] | activity change, negative = cytotoxicity [6] 2.77% [at 15.8 µM]

CCOC(=O)OC(C)OC1=C(C(=O)Nc2ccccn2)N(C)S(=O)(=O)c2ccccc21 (centres undefined)
inactive: Potency [1] | outcome [2] | outcome [3] | Potency [4] | Potency [9] | Potency [10] | Potency [8] | Potency [5] | Potency [6]

CO[C@@]1(NC(=O)CSC[C@@H](N)C(=O)O)C(=O)N2C(C(=O)O)=C(CSc3nnnn3C)CS[C@@H]21
inactive: Potency [1] | outcome [2] | outcome [3] | outcome [7] | Potency [8] | Potency [5] | Potency [6]

Nc1ccn([C@@H]2O[C@H](CO)[C@@H](O)C2O)c(=O)n1 (some centres undefined)
inactive: Potency [1] | outcome [2] | outcome [3] | Potency [9] | outcome [7] | Potency [8] | Potency [6]

CCCO[Si](OCCC)(OCCC)OCCC
inactive: Potency [1] | outcome [2] | outcome [3] | Potency [4] | Potency [9] | Potency [8] | Potency [5]

CN1[C@@H]2CC[C@H]1CC(OC(=O)C(O)c1ccccc1)C2 (some centres undefined)
inactive: Potency [1] | outcome [2] | outcome [3] | Potency [9] | outcome [7] | Potency [8] | Potency [5] | Potency [6]

CCCc1nn(C)c2c(=O)[nH]c(-c3cc(S(=O)(=O)N4CCN(C)CC4)ccc3OCC)nc12
inactive: Potency [1] | outcome [2] | outcome [3] | Potency [4] | Potency [9] | Potency [5] | Potency [6]

C[N+](C)(CCOc1ccccc1)Cc1cccs1
inactive: Potency [1] | outcome [2] | outcome [3] | outcome [7] | Potency [8] | Potency [5] | Potency [6]

CCCCOC(=O)CCC(C)=O
inactive: Potency [1] | outcome [2] | outcome [3] | Potency [4] | Potency [9] | Potency [5]

CCO[Si](OCC)(OCC)c1ccccc1
inactive: Potency [1] | outcome [2] | outcome [3] | outcome [7] | Potency [8] | Potency [5] | Potency [6]

CC(C)(N)C#N
inactive: Potency [1] | outcome [2] | outcome [3] | outcome [7] | Potency [10] | Potency [8]

C[C@@H]1C[C@H]2[C@@H]3C[C@H](F)C4=CC(=O)C(Cl)=C[C@]4(C)[C@@]3(F)[C@@H](O)C[C@]2(C)[C@@]1(O)C(=O)CO
inactive: Potency [1] | outcome [2] | outcome [3] | Potency [4] | Potency [9] | Potency [5]

NCCCC[C@H](N[C@@H](CCc1ccccc1)C(=O)O)C(=O)N1CCC[C@H]1C(=O)O
inactive: Potency [1] | outcome [2] | outcome [3] | Potency [4] | outcome [7] | Potency [6]

O=C(O)CNC(=O)c1ccccc1
inactive: Potency [1] | outcome [2] | outcome [3] | outcome [7] | Potency [5] | Potency [6]

O=CN(CCO)CCO
inactive: Potency [1] | outcome [2] | outcome [3] | outcome [7] | Potency [10] | Potency [8] | Potency [5] | Potency [6]

O=[N+]([O-])c1cncn1CCN1CCOCC1
inactive: Potency [1] | outcome [2] | outcome [3] | Potency [9] | Potency [5]

CCCCCC(C)N (centres undefined)
inactive: Potency [1] | outcome [2] | outcome [3] | Potency [4] | outcome [7] | Potency [5] | Potency [6]

CO/N=C(\C(=O)N[C@@H]1C(=O)N2C(C(=O)O)=C(CSc3nc(=O)c(O)nn3C)CS[C@H]12)c1csc(N)n1
inactive: Potency [1] | outcome [2] | outcome [3] | Potency [4] | Potency [9] | Potency [8] | Potency [5]
